Data from PMC11006913.
Positions count from the first letter of the chain named.

Assays:
Test in all cases: PBM; 200 nM protein, PBS
Settings in all cases: dsDNA, one strand shown
[1] = molecular target: HOXB4 (Homo sapiens, UniProt P17483 148-234)
[2] = molecular target: T1, VENTX (Homo sapiens, UniProt O95231 78-163, R121Q)
T1 sequence: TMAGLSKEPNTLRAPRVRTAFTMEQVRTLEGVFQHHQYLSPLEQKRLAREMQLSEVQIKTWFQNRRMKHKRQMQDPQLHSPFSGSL

[3] = molecular target: ALX4 (Homo sapiens, UniProt Q9H161 200-286)
[4] = molecular target: T2, PAX4 (Homo sapiens, UniProt O43316 9-242, R200K)
T2 sequence: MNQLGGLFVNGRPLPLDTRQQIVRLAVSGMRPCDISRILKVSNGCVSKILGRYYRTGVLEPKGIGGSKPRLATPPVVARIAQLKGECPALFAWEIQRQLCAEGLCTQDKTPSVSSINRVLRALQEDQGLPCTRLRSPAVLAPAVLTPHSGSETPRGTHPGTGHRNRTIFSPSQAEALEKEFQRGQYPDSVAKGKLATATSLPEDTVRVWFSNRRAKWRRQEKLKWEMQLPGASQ

[5] = molecular target: PRRX1 (Homo sapiens, UniProt P54821 80-166, F113S)
[6] = molecular target: T3, VENTX (Homo sapiens, UniProt O95231 78-163, Y115F)
T3 sequence: T1 sequence with Y38F, Q44R

[7] = molecular target: HOXB6 (Homo sapiens, UniProt P17509 132-218, K202E)
[8] = molecular target: HOXA2 (Homo sapiens, UniProt O43364 129-215, R185T)
[9] = molecular target: HOXA4 (Homo sapiens, UniProt Q00056 201-287, R217L)
[10] = molecular target: HOXB4 (Homo sapiens, UniProt P17483 148-234, V174I)
[11] = molecular target: T4, PAX4 (Homo sapiens, UniProt O43316 9-242, R200Q)
T4 sequence: T2 sequence with K192Q

[12] = molecular target: HOXA2 (Homo sapiens, UniProt O43364 129-215, R185K)
[13] = molecular target: T5, PAX4 (Homo sapiens, UniProt O43316 9-242, F177V)
T5 sequence: T2 sequence with F169V, K192R

[14] = molecular target: MSX2 (Homo sapiens, UniProt P35548 130-214)
[15] = molecular target: T6, PAX4 (Homo sapiens, UniProt O43316 9-242, F177Y)
T6 sequence: T2 sequence with F169Y, K192R

[16] = molecular target: MSX2 (Homo sapiens, UniProt P35548 130-214, F161Y)
[17] = molecular target: VAX1 (Homo sapiens, UniProt Q5SQQ9 86-172, T142I)
[18] = molecular target: HOXA4 (Homo sapiens, UniProt Q00056 201-287, W262F)
[19] = molecular target: PRRX1 (Homo sapiens, UniProt P54821 80-166)
[20] = molecular target: VAX1 (Homo sapiens, UniProt Q5SQQ9 86-172, K157R)
VAX1 (Homo sapiens, UniProt Q5SQQ9 86-172, K157R), sequence (Q5SQQ9 86-172 K157R): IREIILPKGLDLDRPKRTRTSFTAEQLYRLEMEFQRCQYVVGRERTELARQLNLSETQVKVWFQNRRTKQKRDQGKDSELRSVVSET

PRRX1 (Homo sapiens, UniProt P54821 80-166, F113S), sequence (P54821 80-166 F113S): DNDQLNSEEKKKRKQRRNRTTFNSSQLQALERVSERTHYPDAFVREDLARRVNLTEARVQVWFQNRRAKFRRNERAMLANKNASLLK
PRRX1 (Homo sapiens, UniProt P54821 80-166), sequence (P54821 80-166): as the sequence (P54821 80-166 F113S) above, with S34F counted along it
MSX2 (Homo sapiens, UniProt P35548 130-214), sequence (P35548 130-214): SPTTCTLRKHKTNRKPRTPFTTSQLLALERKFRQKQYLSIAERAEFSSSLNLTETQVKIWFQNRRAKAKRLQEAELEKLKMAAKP
MSX2 (Homo sapiens, UniProt P35548 130-214, F161Y), sequence (P35548 130-214 F161Y): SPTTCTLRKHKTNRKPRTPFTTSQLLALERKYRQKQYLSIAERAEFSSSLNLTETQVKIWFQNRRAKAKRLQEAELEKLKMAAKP
ALX4, sequence (Q9H161 200-286): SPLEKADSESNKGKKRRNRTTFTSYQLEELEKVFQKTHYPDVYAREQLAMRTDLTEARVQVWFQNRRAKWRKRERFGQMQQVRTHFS
HOXA4 (Homo sapiens, UniProt Q00056 201-287, W262F), sequence (Q00056 201-287 W262F): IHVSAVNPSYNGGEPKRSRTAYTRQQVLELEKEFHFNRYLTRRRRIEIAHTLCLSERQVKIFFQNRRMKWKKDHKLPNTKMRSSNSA
HOXB6, sequence (P17509 132-218 K202E): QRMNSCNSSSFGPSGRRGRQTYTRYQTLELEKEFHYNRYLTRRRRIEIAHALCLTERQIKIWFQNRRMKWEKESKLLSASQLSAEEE
HOXB4 (Homo sapiens, UniProt P17483 148-234), sequence (P17483 148-234): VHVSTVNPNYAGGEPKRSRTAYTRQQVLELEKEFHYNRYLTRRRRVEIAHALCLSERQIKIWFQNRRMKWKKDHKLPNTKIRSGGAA
HOXA2 (Homo sapiens, UniProt O43364 129-215, R185K), sequence (O43364 129-215 R185K): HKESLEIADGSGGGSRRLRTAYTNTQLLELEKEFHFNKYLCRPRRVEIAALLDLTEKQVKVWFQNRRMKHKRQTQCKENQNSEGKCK
HOXB4 (Homo sapiens, UniProt P17483 148-234, V174I), sequence (P17483 148-234 V174I): as the sequence (P17483 148-234) above, with V27I counted along it
VAX1 (Homo sapiens, UniProt Q5SQQ9 86-172, T142I), sequence (Q5SQQ9 86-172 T142I): as the sequence (Q5SQQ9 86-172 K157R) above, with T57I, R72K counted along it
HOXA2 (Homo sapiens, UniProt O43364 129-215, R185T), sequence (O43364 129-215 R185T): as the sequence (O43364 129-215 R185K) above, with K57T counted along it
HOXA4 (Homo sapiens, UniProt Q00056 201-287, R217L), sequence (Q00056 201-287 R217L): as the sequence (Q00056 201-287 W262F) above, with R17L, F62W counted along it

Sequence | binding signal [1] | binding signal [2] | binding signal [3] | binding signal [4] | binding signal [5] | binding signal [6] | binding signal [7] | binding signal [8] | binding signal [9] | binding signal [10] | binding signal [11] | binding signal [12] | binding signal [13] | binding signal [14] | binding signal [15] | binding signal [16] | binding signal [17] | binding signal [18] | binding signal [19] | binding signal [20]
AATAATTA | 13.5 upbm affinity estimate (log intensity, higher = more binding, comparable within an allelic series) | 12 upbm affinity estimate (log intensity, higher = more binding, comparable within an allelic series) | 14.2 upbm affinity estimate (log intensity, higher = more binding, comparable within an allelic series) | 11.8 upbm affinity estimate (log intensity, higher = more binding, comparable within an allelic series) | 11.7 upbm affinity estimate (log intensity, higher = more binding, comparable within an allelic series) | 11.8 upbm affinity estimate (log intensity, higher = more binding, comparable within an allelic series) | 10.2 upbm affinity estimate (log intensity, higher = more binding, comparable within an allelic series) | 13.5 upbm affinity estimate (log intensity, higher = more binding, comparable within an allelic series) | 12.7 upbm affinity estimate (log intensity, higher = more binding, comparable within an allelic series) | 14.2 upbm affinity estimate (log intensity, higher = more binding, comparable within an allelic series) | 12.2 upbm affinity estimate (log intensity, higher = more binding, comparable within an allelic series) | 13.6 upbm affinity estimate (log intensity, higher = more binding, comparable within an allelic series) | 10.8 upbm affinity estimate (log intensity, higher = more binding, comparable within an allelic series) | 14 upbm affinity estimate (log intensity, higher = more binding, comparable within an allelic series) | 11.1 upbm affinity estimate (log intensity, higher = more binding, comparable within an allelic series) | 13.6 upbm affinity estimate (log intensity, higher = more binding, comparable within an allelic series) | 13.4 upbm affinity estimate (log intensity, higher = more binding, comparable within an allelic series) | 12.2 upbm affinity estimate (log intensity, higher = more binding, comparable within an allelic series) | 13.5 upbm affinity estimate (log intensity, higher = more binding, comparable within an allelic series) | 13.4 upbm affinity estimate (log intensity, higher = more binding, comparable within an allelic series)
CATAATTA | 13.6 upbm affinity estimate (log intensity, higher = more binding, comparable within an allelic series) | 12 upbm affinity estimate (log intensity, higher = more binding, comparable within an allelic series) | 14.2 upbm affinity estimate (log intensity, higher = more binding, comparable within an allelic series) | 11.9 upbm affinity estimate (log intensity, higher = more binding, comparable within an allelic series) | 11.6 upbm affinity estimate (log intensity, higher = more binding, comparable within an allelic series) | 11.9 upbm affinity estimate (log intensity, higher = more binding, comparable within an allelic series) | 10.2 upbm affinity estimate (log intensity, higher = more binding, comparable within an allelic series) | 13.6 upbm affinity estimate (log intensity, higher = more binding, comparable within an allelic series) | 12.7 upbm affinity estimate (log intensity, higher = more binding, comparable within an allelic series) | 14.4 upbm affinity estimate (log intensity, higher = more binding, comparable within an allelic series) | 12.1 upbm affinity estimate (log intensity, higher = more binding, comparable within an allelic series) | 13.8 upbm affinity estimate (log intensity, higher = more binding, comparable within an allelic series) | 11 upbm affinity estimate (log intensity, higher = more binding, comparable within an allelic series) | 13.9 upbm affinity estimate (log intensity, higher = more binding, comparable within an allelic series) | 11.3 upbm affinity estimate (log intensity, higher = more binding, comparable within an allelic series) | 13.5 upbm affinity estimate (log intensity, higher = more binding, comparable within an allelic series) | 13.6 upbm affinity estimate (log intensity, higher = more binding, comparable within an allelic series) | 12.2 upbm affinity estimate (log intensity, higher = more binding, comparable within an allelic series) | 13.6 upbm affinity estimate (log intensity, higher = more binding, comparable within an allelic series) | 13.7 upbm affinity estimate (log intensity, higher = more binding, comparable within an allelic series)
ATTAATTG | 13.4 upbm affinity estimate (log intensity, higher = more binding, comparable within an allelic series) | 12.2 upbm affinity estimate (log intensity, higher = more binding, comparable within an allelic series) | 14.2 upbm affinity estimate (log intensity, higher = more binding, comparable within an allelic series) | 11.8 upbm affinity estimate (log intensity, higher = more binding, comparable within an allelic series) | 11.4 upbm affinity estimate (log intensity, higher = more binding, comparable within an allelic series) | 11.9 upbm affinity estimate (log intensity, higher = more binding, comparable within an allelic series) | 10.1 upbm affinity estimate (log intensity, higher = more binding, comparable within an allelic series) | 13.3 upbm affinity estimate (log intensity, higher = more binding, comparable within an allelic series) | 12.5 upbm affinity estimate (log intensity, higher = more binding, comparable within an allelic series) | 14.2 upbm affinity estimate (log intensity, higher = more binding, comparable within an allelic series) | 12.2 upbm affinity estimate (log intensity, higher = more binding, comparable within an allelic series) | 13.5 upbm affinity estimate (log intensity, higher = more binding, comparable within an allelic series) | 10.7 upbm affinity estimate (log intensity, higher = more binding, comparable within an allelic series) | 14 upbm affinity estimate (log intensity, higher = more binding, comparable within an allelic series) | 11.2 upbm affinity estimate (log intensity, higher = more binding, comparable within an allelic series) | 13.7 upbm affinity estimate (log intensity, higher = more binding, comparable within an allelic series) | 12.9 upbm affinity estimate (log intensity, higher = more binding, comparable within an allelic series) | 11.8 upbm affinity estimate (log intensity, higher = more binding, comparable within an allelic series) | 13.4 upbm affinity estimate (log intensity, higher = more binding, comparable within an allelic series) | 12.9 upbm affinity estimate (log intensity, higher = more binding, comparable within an allelic series)
TAATTATA | 13.5 upbm affinity estimate (log intensity, higher = more binding, comparable within an allelic series) | 11.9 upbm affinity estimate (log intensity, higher = more binding, comparable within an allelic series) | 14.3 upbm affinity estimate (log intensity, higher = more binding, comparable within an allelic series) | 11.7 upbm affinity estimate (log intensity, higher = more binding, comparable within an allelic series) | 11.8 upbm affinity estimate (log intensity, higher = more binding, comparable within an allelic series) | 11.8 upbm affinity estimate (log intensity, higher = more binding, comparable within an allelic series) | 10.3 upbm affinity estimate (log intensity, higher = more binding, comparable within an allelic series) | 13.6 upbm affinity estimate (log intensity, higher = more binding, comparable within an allelic series) | 12.7 upbm affinity estimate (log intensity, higher = more binding, comparable within an allelic series) | 14.3 upbm affinity estimate (log intensity, higher = more binding, comparable within an allelic series) | 12.1 upbm affinity estimate (log intensity, higher = more binding, comparable within an allelic series) | 13.7 upbm affinity estimate (log intensity, higher = more binding, comparable within an allelic series) | 10.7 upbm affinity estimate (log intensity, higher = more binding, comparable within an allelic series) | 14 upbm affinity estimate (log intensity, higher = more binding, comparable within an allelic series) | 11 upbm affinity estimate (log intensity, higher = more binding, comparable within an allelic series) | 13.6 upbm affinity estimate (log intensity, higher = more binding, comparable within an allelic series) | 13.4 upbm affinity estimate (log intensity, higher = more binding, comparable within an allelic series) | 12.1 upbm affinity estimate (log intensity, higher = more binding, comparable within an allelic series) | 13.6 upbm affinity estimate (log intensity, higher = more binding, comparable within an allelic series) | 13.4 upbm affinity estimate (log intensity, higher = more binding, comparable within an allelic series)
